Measurements reported in PubChem BioAssay (NCATS).
“And” between values parts separate entries of the source, which are not always exact repeats. Identical values can stand only once. Inconclusive results are not listed. The source made the active and inactive calls. Unless noted, calls follow the shape of the dose curve; as a rule, active = well fitted curve in the direction sought with a large enough effect; inconclusive = small, poorly fitted or top-dose-only effect, or another doubt; inactive = no such curve, though single readings can be large; an effect the other way counts as inactive or inconclusive.

What was measured:
[1] = qHTS Assay for Lipid Storage Modulators (AID 1519; calls by dose curve; as to activity change, negative = inhibition: % is scaled to controls: 0 for no effect and ±100 for the full control effect); conditions: Drosophila S3 cells, BODIPY lipid droplet/cell ratio, laser cytometry, cells loaded with oleic acid
Outline: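 Cells seeded at 5,000 per well were treated with compounds over a concentration series and loaded with oleic acid (400 uM, as added). Lipid droplet fluorescence (488 nm excitation, 500-530 nm channel) was read by laser-scanning cytometry and normalized to 20 uM Triacsin C.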

[2] = biological target: Alpha-galactosidase A (Homo sapiens) (UniProt P06280); assay: Counterscreen for Glucocerebrosidase Inhibitors: qHTS Assay for Human alpha-Galactosidase at pH 4.5 (AID 992); conditions: purified enzyme, fluorogenic substrate; series mostly up to 76.9 µM; also: 0% is about no effect
Chain of Alpha-galactosidase A (Homo sapiens) (P06280 whole entry, looked up): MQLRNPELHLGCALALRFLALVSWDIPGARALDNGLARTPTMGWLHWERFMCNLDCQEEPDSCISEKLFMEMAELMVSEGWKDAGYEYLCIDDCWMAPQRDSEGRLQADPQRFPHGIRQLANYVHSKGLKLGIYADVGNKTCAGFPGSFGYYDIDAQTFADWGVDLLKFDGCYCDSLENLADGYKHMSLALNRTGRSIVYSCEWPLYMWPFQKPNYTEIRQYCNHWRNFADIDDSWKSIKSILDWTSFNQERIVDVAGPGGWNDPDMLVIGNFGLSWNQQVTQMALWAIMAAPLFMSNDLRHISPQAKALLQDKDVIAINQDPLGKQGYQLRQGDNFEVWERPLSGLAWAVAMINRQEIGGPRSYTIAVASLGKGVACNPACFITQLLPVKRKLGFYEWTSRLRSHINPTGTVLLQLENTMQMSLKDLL
Outline: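 Steps: enzyme (2 nM final), then compound across 0.7 nM to 77 uM, then 80 uM fluorogenic galactopyranoside substrate; incubate 20 min at room temperature; quench at pH 10; measure fluorescence at 365/440 nm.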

[3] = biological target: alpha-glucosidase (Oryza sativa, rice) (UniProt Q653V4); assay: Counterscreen for Glucocerebrosidase Inhibitors: qHTS Assay for Rice alpha-Glucosidase at pH 5.0 (AID 997); conditions: rice alpha-glucosidase enzyme activity; series mostly up to 76.9 µM;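 also: 0% = full activity with enzyme and -100% = basal without enzyme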
Outline: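 Endpoint fluorogenic assay at pH 5.0: compounds (0.7 nM to 77 uM) titrated against 4 nM rice enzyme and 400 uM 4-MU-alpha-glucoside for 20 min at room temperature; NaOH/glycine stop, read ex 365/em 440 nm, Hill-fitted AC50.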

[4] = biological target: DNA repair nuclease/redox regulator APEX1 (Homo sapiens) (UniProt P27695); assay: qHTS Validation Assay for Inhibitors of the Human Apurinic/apyrimidinic Endonuclease 1 (APE1) (AID 1705;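 also: TAMRA fluorescence gain over two minutes as APE1 cuts a quenched THF abasic duplex; % is scaled to controls: 0 for no effect and ±100 for the full control effect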); conditions: purified APE1 endonuclease activity, fluorescence, titration; series mostly up to 57.1 µM
Chain of DNA repair nuclease/redox regulator APEX1 (Homo sapiens) (P27695 whole entry, looked up): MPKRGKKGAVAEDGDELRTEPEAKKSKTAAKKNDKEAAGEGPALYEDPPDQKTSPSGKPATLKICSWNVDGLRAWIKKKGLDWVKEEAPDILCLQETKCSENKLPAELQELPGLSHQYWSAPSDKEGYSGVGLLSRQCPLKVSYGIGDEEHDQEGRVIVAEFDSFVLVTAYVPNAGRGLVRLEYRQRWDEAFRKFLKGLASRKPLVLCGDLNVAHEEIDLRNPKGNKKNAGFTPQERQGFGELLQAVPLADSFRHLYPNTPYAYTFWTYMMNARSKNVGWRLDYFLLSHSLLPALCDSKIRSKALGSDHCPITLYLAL
Outline: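 Substrate: 50 nM final fluorophore/quencher THF-abasic duplex. Enzyme preincubated with compounds 15 min, RT. Progress derived from fluorescence difference, third minus first kinetic read.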

[5] = Counterscreen for APE1 Inhibitors: Fluorescent Dye Displacement Validation Assay (AID 1707); conditions: fluorescent dye displacement from DNA; series mostly up to 57.1 µM;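 also: plate controls were ThO with dsDNA and no compound for no effect and ThO without dsDNA for full effect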
Outline: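 Reaction mixture of 250 nM Thiazole Orange and 50 nM double-stranded abasic-site DNA was dispensed, compounds were pin-transferred, and fluorescence was read at endpoint (480 nm ex, 540 nm em). Reduced fluorescence indicated dye displacement by DNA binding.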

[6] = biological target: Endonuclease 4 (Escherichia coli (strain K12)) (UniProt P0A6C1); assay: Counterscreen for APE1 Inhibitors: qHTS Validation Assay for Inhibitors of Endonuclease IV (AID 1708); also: % is scaled to controls: 0 for no effect and ±100 for the full control effect; conditions: E. coli endonuclease IV, DNA cleavage fluorescence; series mostly up to 57.1 µM
Outline: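 Incision of a double-stranded 50 nM TAMRA/BHQ-2 abasic substrate was followed kinetically (525/598 nm, reads every 60 s) after 15 min enzyme–compound preincubation with 2 nM EndoIV in pH 7.5 Tris buffer with MgCl2, DTT and Tween-20; concentration-response format.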

[7] = qHTS for differential inhibitors of proliferation of Plasmodium falciparum line 7G8 (AID 1815); conditions: Plasmodium falciparum 7G8 proliferation inhibition; series mostly up to 28.7 µM;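 also: parasite growth measured after three days of incubation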; also: potency is read from the fitted curve at half-maximal effect;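 as to activity change, negative = inhibition: plate controls were vehicle wells for no effect and reference inhibitor wells for full effect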
[8] = qHTS for differential inhibitors of proliferation of Plasmodium falciparum line GB4 (AID 1816); conditions: Potency: Plasmodium falciparum GB4 proliferation inhibition; series mostly up to 28.7 µM;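 also: parasite growth measured after 72 h incubation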; also: potency is read from the fitted curve at half-maximal effect;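 as to activity change, negative = inhibition: 0% = vehicle DMSO and -100% = reference inhibitor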
[9] = qHTS for differential inhibitors of proliferation of Plasmodium falciparum line 3D7 (AID 1876); also: potency is read from the fitted curve at half-maximal effect; conditions: P. falciparum 3D7 proliferation inhibition; series mostly up to 28.7 µM
[10] = qHTS for differential inhibitors of proliferation of Plasmodium falciparum line D10 (AID 1877); conditions: series mostly up to 28.7 µM;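 also: parasites grown with compound for 72 h before DNA staining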; also: potency is read from the fitted curve at half-maximal effect;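 as to activity change, negative = inhibition: plate controls were vehicle wells for no effect and reference inhibitor wells for full effect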
[11] = qHTS for differential inhibitors of proliferation of Plasmodium falciparum line W2 (AID 1883); conditions: Potency: Plasmodium falciparum W2 proliferation inhibition; series mostly up to 28.7 µM;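 also: parasites grown with compound for 72 h before lysis and staining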; also: potency is read from the fitted curve at half-maximal effect;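 as to activity change, negative = inhibition: 0% = vehicle wells and -100% = control inhibitor wells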
[12] = qHTS for differential inhibitors of proliferation of Plasmodium falciparum line HB3 (AID 1886); conditions: Potency: Plasmodium falciparum HB3 proliferation inhibition; series mostly up to 28.7 µM;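 also: parasites grown with compound for 72 h before SYBR Green readout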; also: potency is read from the fitted curve at half-maximal effect;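 as to activity change, negative = inhibition: plate controls were vehicle for no effect and reference inhibitor for full effect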
[13] = biological target: Ferritin light chain (Equus caballus) (UniProt P02791); assay: qHTS Validation Assay for Identification of Novel General Anesthetics (AID 2323); conditions: horse apoferritin, anesthetic-site fluorescent probe displacement; series mostly up to 76.9 µM; also: % is scaled to controls: 0 for no effect and ±100 for the full control effect
Chain of Ferritin light chain (Equus caballus) (P02791 2-175 limits assumed): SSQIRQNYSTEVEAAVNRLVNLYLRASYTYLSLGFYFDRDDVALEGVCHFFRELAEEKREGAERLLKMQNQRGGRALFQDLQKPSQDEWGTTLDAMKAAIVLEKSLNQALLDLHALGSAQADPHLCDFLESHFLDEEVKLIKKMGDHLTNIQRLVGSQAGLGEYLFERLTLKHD
Outline: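 Normalized fluorescence response, scaled between free 1-AMA and 1-AMA/apoferritin complex, fitted to a four-parameter Hill equation for concentration-effect values. Binding mix: 10 uM horse-spleen apoferritin, 50% saturated 1-AMA in PBS; read 380/535 nm after 10 min.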

[14] = biological target: ATP-dependent DNA helicase Q1 (Homo sapiens) (UniProt P46063); assay: qHTS Validation Assay for Inhibitors of RecQ-Like Dna Helicase 1 (RECQ1) (AID 2353); conditions: recombinant RECQ1 helicase DNA unwinding assay; series mostly up to 25.6 µM;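 also: plate controls were DMSO vehicle for no effect and enzyme-free control for full effect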
Chain of ATP-dependent DNA helicase Q1 (Homo sapiens) (P46063 whole entry, looked up): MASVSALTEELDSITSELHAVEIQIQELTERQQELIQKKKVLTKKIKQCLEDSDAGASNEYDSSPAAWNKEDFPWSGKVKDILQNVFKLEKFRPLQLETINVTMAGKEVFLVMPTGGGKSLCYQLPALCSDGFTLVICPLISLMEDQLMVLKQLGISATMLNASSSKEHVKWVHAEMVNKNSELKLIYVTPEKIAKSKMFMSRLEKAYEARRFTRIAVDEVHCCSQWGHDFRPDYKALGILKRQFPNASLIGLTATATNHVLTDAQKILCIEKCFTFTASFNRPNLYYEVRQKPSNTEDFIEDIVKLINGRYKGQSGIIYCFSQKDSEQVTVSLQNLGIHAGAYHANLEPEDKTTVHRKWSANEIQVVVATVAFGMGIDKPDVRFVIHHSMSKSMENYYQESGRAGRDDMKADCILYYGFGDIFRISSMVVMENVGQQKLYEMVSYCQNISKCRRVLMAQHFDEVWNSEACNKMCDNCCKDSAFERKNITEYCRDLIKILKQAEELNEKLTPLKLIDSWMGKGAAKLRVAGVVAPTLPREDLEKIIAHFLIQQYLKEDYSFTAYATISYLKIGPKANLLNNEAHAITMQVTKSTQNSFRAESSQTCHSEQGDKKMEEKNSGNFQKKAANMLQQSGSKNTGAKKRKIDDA
Outline: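 RECQ1T1 50 nM; forked duplex (20 bp + 30-nt ss tails) 200 nM, ATP 2 mM final; pH 8.0, 2 mM MgCl2, 2.5 ug/ml poly(dI-dC); 15 min compound preincubation; discontinuous kinetic read over 2 h at RT.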

[15] = Cell Viability - LYMP2-020 (AID 986); conditions: series mostly up to 92.2 µM; also: nearly all actives have a fitted effect of over 55% in size; also: potency is read from the fitted curve at half-maximal effect
Outline: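 Cytotoxicity in qHTS format: luminescent ATP readout from CellTiter-Glo after 24 h compound exposure at 37 C in complete medium. LYMP2-020 lymphoblastoid cells were seeded at 2500/well; concentration-response data fitted to the Hill equation for AC50.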

[16] = Cell Viability - LYMP2-022 (AID 987); conditions: LYMP2-022 lymphoblastoid cell viability; series mostly up to 92.2 µM;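 also: cells exposed to compound for 24 hr; nearly all actives have a fitted effect of over 55% in size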; also: potency is read from the fitted curve at half-maximal effect
Outline: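 Cytotoxicity read as decreased cellular ATP (CellTiter-Glo luminescence, 30 min room temperature) after 24 hours compound exposure of 2500 lymphoblastoid LYMP2-022 cells/well at 37 C. Concentration-response data fitted with standard Hill equation for AC50.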

[17] = Cell Viability - LYMP2-026 (AID 989); conditions: LYMP2-026 lymphoblastoid cell viability, qHTS; series mostly up to 92.2 µM; also: nearly all actives have a fitted effect of over 50% in size; also: potency is read from the fitted curve at half-maximal effect
Outline: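 Cytotoxicity read as ATP-dependent luminescence (CellTiter-Glo, 30 min room temperature) after 24 h compound treatment at 37 C. LYMP2-026 lymphoblastoid line seeded at 2500 cells/well; AC50 derived by standard Hill equation.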

[18] = Validation of Assay for Modulators of Lamin A Splicing (AID 1459; active = well fitted curve in the direction sought with a large enough effect in the signal ratio; the % refers to the signal ratio;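 also: cells exposed to compound for two days before reading; 0% is about no effect; ratio rise marks activators and ratio drop marks inhibitors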); conditions: Lamin A splicing dual RFP/GFP fluorescence reporter; series mostly up to 9.22 µM
Outline: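 Dual-reporter HeLa S3 line (lamin A-EGFP minigene, DsRed2) treated with compounds 48 hrs, 0.5% DMSO final. Endpoint: EGFP/DsRed2 total intensity ratio from laser-scanning microplate cytometry.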

[19] = qHTS Assay for Identification of Small Molecule Inducers of Hypoxia Response (AID 2120; active = well fitted curve in the direction sought with a large enough effect in the signal ratio, with a control signal flat, not every such curve was filed as active; the % refers to the signal ratio; also: 0% is about no effect); conditions: hypoxia response reporter cells, beta-lactamase ratio readout; series mostly up to 104 µM
Outline: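 Reporter induction read as the CCF4 blue/green (460nm/530nm) emission ratio after 2.5 h dye loading at room temperature. ME-180 HRE-beta-lactamase cells received titrated compounds for 17 h at 37 degrees Celsius; AC50 values derived.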

[20] = measured here: cell count channel max response
[21] = measured here: lipid channel max response

O=c1cc(-c2ccccc2)oc2cc(O)c(O)c(O)c12
-15.3%: max response [1, 20]
inactive: activity change, negative = inhibition ([1]; at 57.5 µM (top of the series)) 6.99%
-4.95%: max response [1, 21]

CCN1CCC[C@H]1CNC(=O)c1cc(S(N)(=O)=O)ccc1OC
inactive: outcome [2] | outcome [3] | activity change, negative = inhibition ([1]; at 25.7 µM (top of the series)) -2.7% | activity change, negative = inhibition ([1]; at 57.5 µM (top of the series)) -2.29% and -0.529% | outcome [4] | outcome [5] | outcome [6] | Potency [7] | Potency [8] | Potency [9] | Potency [10] | Potency [11] | Potency [12] | outcome [13] | outcome [14]
-10.9% and 9.44% and 14.1%: max response [1, 21]
-6.81% and 8.22% and 14.9%: max response [1, 20]

NC(N)=Nc1nc(CSCC/C(N)=N/S(N)(=O)=O)cs1
inactive: outcome [2] | outcome [3] | activity change, negative = inhibition ([1]; at 25.7 µM (top of the series)) -0.328% | activity change, negative = inhibition ([1]; at 57.5 µM (top of the series)) 0.654% | outcome [4] | outcome [5] | outcome [6] | Potency [7] | Potency [8] | Potency [9] | Potency [10] | Potency [11] | Potency [12] | outcome [13] | outcome [14]
9.12% and -7.51%: max response [1, 21]
10.2% and -8.15%: max response [1, 20]

O=c1c(-c2ccc(O)cc2)coc2cc(O)ccc12
inactive: Potency [15] | Potency [16] | Potency [17] | outcome [2] | outcome [3] | outcome [18] | activity change, negative = inhibition ([1]; at 57.5 µM (top of the series)) 2.37% and 2.36% and 1.08% | outcome [4] | outcome [5] | outcome [6] | Potency [7] | Potency [8] | Potency [9] | Potency [10] | Potency [11] | Potency [12] | outcome [13] | outcome [14]
24.2% and -1.3% and -6.64%: max response [1, 21]
20.5% and -6.62% and -6.98%: max response [1, 20]

CC/C(=C(\c1ccccc1)c1ccc(OCCN(C)C)cc1)c1ccccc1
15.3%: max response [1, 21]
active: Potency [15] 50.1 µM | Potency [16] 39.8 µM | Potency [17] 50.1 µM | Potency [7] 8.91 µM | Potency [8] 12.6 µM | Potency [9] 11.2 µM | Potency [10] 11.2 µM | Potency [11] 7.94 µM | Potency [12] 11.2 µM
inactive: outcome [2] | outcome [3] | activity change, negative = inhibition ([1]; at 57.5 µM (top of the series)) 6.58% | outcome [4] | outcome [5] | outcome [13] | outcome [14]
6.28%: max response [1, 20]

Cc1cccc(C)c1OCC(C)N (centres undefined)
8.91% and -0.493%: max response [1, 20]
inactive: activity change, negative = inhibition ([1]; at 57.5 µM (top of the series)) 1.76% and 1.1% | outcome [4] | outcome [5] | outcome [6] | Potency [9] | Potency [10] | Potency [12] | outcome [14]
19.3% and 0.0191%: max response [1, 21]
active: Potency [7] 12.6 µM | Potency [8] 12.6 µM | Potency [11] 7.94 µM

COCCCCC(=NOCCN)c1ccc(C(F)(F)F)cc1
5.1%: max response [1, 21]
5.99%: max response [1, 20]
inactive: outcome [2] | outcome [3] | activity change, negative = inhibition ([1]; at 25.7 µM (top of the series)) 0.501%

COc1cccc(-c2cc(=O)c3ccccc3o2)c1N
15.5%: max response [1, 21]
inactive: outcome [2] | outcome [3] | activity change, negative = inhibition ([1]; at 57.5 µM (top of the series)) 1.98% | outcome [4] | outcome [5] | outcome [6] | outcome [13] | outcome [14]
active: Potency [11] 12.6 µM
13.8%: max response [1, 20]

CC(=O)N[C@@H](CS)C(=O)O
inactive: outcome [2] | outcome [3] | outcome [4] | outcome [5] | outcome [6] | Potency [7] | Potency [8] | Potency [9] | Potency [10] | Potency [11] | Potency [12] | outcome [13]

O=C1NC(=O)C(c2ccccc2)(c2ccccc2)N1
inactive: Potency [15] | Potency [16] | Potency [17] | outcome [2] | outcome [3] | activity change, negative = inhibition ([1]; at 57.5 µM (top of the series)) 7.13% and 0.319% | outcome [4] | outcome [5] | Potency [7] | Potency [8] | Potency [9] | Potency [10] | Potency [11] | Potency [12] | outcome [13] | outcome [14]
12.1% and -15.7%: max response [1, 20]
24.5% and -14.7%: max response [1, 21]

CC1=C(/C=C/C(C)=C/C=C/C(C)=C/C(=O)Nc2ccc(O)cc2)C(C)(C)CCC1
active: Potency [15] 50.1 µM | Potency [16] 39.8 µM | Potency [17] 39.8 µM | Potency [7] 3.55 µM | Potency [8] 6.31 µM | Potency [9] 11.2 µM | Potency [10] 12.6 µM | Potency [11] 3.98 µM | Potency [12] 12.6 µM
inactive: outcome [2] | outcome [3] | outcome [4] | outcome [5] | outcome [6] | outcome [14]

CC(=O)O[C@]1(C(C)=O)CC[C@H]2[C@@H]3C=C(Cl)C4=CC(=O)[C@@H]5C[C@@H]5[C@]4(C)[C@H]3CC[C@@]21C
inactive: Potency [15] | Potency [16] | Potency [17]

O=C(O)Cc1cccc2ccccc12
inactive: Potency [15] | Potency [16] | Potency [17] | outcome [19]

COc1ccc(Cc2nccc3cc(OC)c(OC)cc23)cc1OC
inactive: outcome [2] | outcome [3]

CC(C)(C)c1ccc(C(O)CCCN2CCC(C(O)(c3ccccc3)c3ccccc3)CC2)cc1 (centres undefined)
inactive: outcome [2] | outcome [3] | activity change, negative = inhibition ([1]; at 57.5 µM (top of the series)) -1.34% | outcome [4] | outcome [5] | outcome [14]
-13.9%: max response [1, 21]
-10.3%: max response [1, 20]

CCCCC1C(=O)N(c2ccccc2)N(c2ccccc2)C1=O
inactive: Potency [15] | Potency [16] | Potency [17] | outcome [2] | outcome [3] | outcome [4] | outcome [5] | outcome [6] | outcome [19] | outcome [14]
active: Potency [8] 14.1 µM | Potency [9] 11.2 µM | Potency [11] 11.2 µM
